Test results published in PubChem BioAssay (NCATS).
“And” between values parts separate entries of the source, which are not always exact repeats. Identical values can stand only once. Records with an inconclusive call do not appear. Entries that show only a call come without a potency. Unmarked numbers belong to inactive results. The source made the active and inactive calls. Calls come from the whole dose curve; as a rule, active = well fitted inhibition curve with a large enough effect; inconclusive = small, poorly fitted or top-dose-only effect; inactive = flat fitted curve, though single readings scatter.

Assays:
KB-3-1 = experiment: Cytotoxic Profiling of Annotated Libraries Using Quantitative High-Throughput Screening (AID 1296008); settings: Five cell lines viability, CellTiter-Glo ATP luminescence, 48-72 h; max response: active compounds read low
How it was run: (§1)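 Cytotoxicity was measured as CellTiter-Glo ATP luminescence, read after 10 min at room temperature. Compound treatment of the cells lasted 48 or 72 hr at 37 degrees Celsius in a qHTS format.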

NIH3T3 [1] = experiment: as above; settings: Five cell lines viability, CellTiter-Glo ATP luminescence, 48-72 h; max response: active compounds read low
How it was run: as §1

HACAT = experiment: qHTS assay to identify novel small-molecules to repurpose for Merkel cell carcinoma treatment (AID 1296009); settings: MCC and control cell lines, CellTiter-Glo viability, 72 h; at 44.8 µM (top of the series) unless noted
How it was run: (§2)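 72 hr, 37 degree celsius; NPC 8-pt / MIPE 11-pt dose response; compound pinned in DMSO; CellTiter-Glo, 10 min RT, luminescence; normalized to no-cell and DMSO controls.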

MCC-13 = experiment: as above; settings: MCC and control cell lines, CellTiter-Glo viability, 72 h; series mostly up to 46 µM
How it was run: as §2

MCC-26 = experiment: as above; settings: MCC and control cell lines, CellTiter-Glo viability, 72 h; series mostly up to 46 µM
How it was run: as §2

MKL-1 = experiment: as above; settings: MCC and control cell lines, CellTiter-Glo viability, 72 h; series mostly up to 46 µM
How it was run: as §2

MKL-2 = experiment: as above; settings: MCC and control cell lines, CellTiter-Glo viability, 72 h; series mostly up to 46 µM
How it was run: as §2

UISO = experiment: as above; settings: MCC and control cell lines, CellTiter-Glo viability, 72 h; series mostly up to 46 µM
How it was run: as §2

HEK293T = experiment: as above; settings: MCC and control cell lines, CellTiter-Glo viability, 72 h; at 44.8 µM (top of the series) unless noted
How it was run: as §2

NIH3T3 [2] = experiment: as above; settings: MCC and control cell lines, CellTiter-Glo viability, 72 h; at 44.8 µM (top of the series) unless noted
How it was run: as §2
Note: nearly all actives have a fitted effect of over 60% in size.
Potency is the fitted concentration of half-maximal effect.

| Structure (SMILES) | max response (KB-3-1) | max response (NIH3T3 [1]) | outcome (HACAT) | Potency (MCC-13) | Potency (MCC-26) | Potency (MKL-1) | Potency (MKL-2) | Potency (UISO) | outcome (NIH3T3 [1]) | outcome (HEK293T) | outcome (NIH3T3 [2]) | Potency (KB-3-1) | Potency (NIH3T3 [1]) |
| --- | --- | --- | --- | --- | --- | --- | --- | --- | --- | --- | --- | --- | --- |
| Nc1cc(=O)[nH]c(N)n1 | -2.08% | -15.9% | inactive | inactive | inactive | inactive | inactive | inactive | – | – | – | – | – |
| CC(=O)Nc1ccc(/C=N/NC(N)=S)cc1 | -10.7% and 2.19% | -3.1% | inactive | inactive | inactive | inactive | inactive | inactive | – | – | – | – | – |
| CCCCC/C(C=O)=C\c1ccccc1 | -6.5% | – | – | inactive | inactive | inactive | inactive | inactive | inactive | inactive | inactive | – | – |
| N[C@@H](CSCCCO)C(=O)O | -1.02% | – | – | inactive | inactive | inactive | inactive | inactive | inactive | inactive [at 17.4 µM] | inactive [at 17.4 µM] | – | – |
| C[C@]12CC[C@@H]3c4ccc(O)cc4CC[C@H]3[C@@H]1CC[C@@H]2OC(=O)CCC1CCCC1 | -5.64% and 15.4% | 2.8% | inactive | inactive | inactive | inactive | inactive | inactive | – | – | – | – | – |
| CN(C)CCC=C1c2ccccc2CCc2ccccc21 | -15.7% | -1.26% | inactive | inactive | inactive | inactive | – | inactive | – | – | – | – | – |
| Cc1cccc(Nc2cc(Cl)nc(SCC(=O)O)n2)c1C | 6.42% and 8.75% | -16.8% and 0.675% | inactive | inactive | inactive | inactive | inactive | inactive | – | – | – | – | – |
| OCc1cc(C(O)CNCCCCCCOCCCCc2ccccc2)ccc1O (configuration not stated) | -19.3% | -10.4% | – | inactive | inactive | inactive | – | – | – | – | – | – | – |
| O=Cc1ccccc1C=O | -3.37% | – | – | inactive | inactive | inactive | inactive | inactive | inactive | inactive | inactive | – | – |
| C#CCN(C)Cc1ccccc1 | -4.93% | 3.32% | inactive | inactive | inactive | inactive | inactive | inactive | – | – | – | – | – |
| CC(C)(C)C(=O)NCCCC(=O)O | -0.595% | – | – | inactive | inactive | inactive | inactive | inactive | inactive | inactive | inactive | – | – |
| CC1=C(CC(=O)O)c2cc(F)ccc2/C1=C\c1ccc(S(C)(=O)=O)cc1 | -9.19% | -5.99% | – | inactive | inactive | inactive | – | – | – | – | – | – | – |
| CN1CCCCC1CCN1c2ccccc2Sc2ccc(S(C)=O)cc21 (configuration not stated) | -15.2% and 0.424% | -18.7% | inactive | inactive | inactive | inactive | inactive | inactive | – | – | – | – | – |
| CN(C)CCCN1c2ccccc2CCc2ccccc21 | -10.8% | -1.95% | – | inactive | inactive | inactive | – | – | – | – | – | – | – |
| CCCCN(CCCC)CCCOC(=O)c1ccc(N)cc1 | -15.2% | – | – | inactive | inactive | inactive | inactive | inactive | inactive | inactive | inactive | – | – |
| C[C@H](NC(CCc1ccccc1)C(=O)O)C(=O)N1CCC[C@H]1C(=O)O (some centres not stated) | -16.2% | 1.23% | inactive | inactive | inactive | inactive | inactive | inactive | – | – | – | – | – |
| C[C@@H]1CCN(C(=O)[C@H](CCCN=C(N)N)NS(=O)(=O)c2cccc3c2NC[C@H](C)C3)[C@@H](C(=O)O)C1 | 1.81% | – | – | inactive | inactive | inactive | inactive | inactive | inactive | inactive | inactive | – | – |
| c1ccc2c(CC3=NCCN3)cccc2c1 | -1.96% and -17.3% and -10.3% | 1.32% | – | inactive | inactive | inactive | inactive | inactive | – | inactive | – | – | – |
| C=Cc1c(C)c2cc3[nH]c(cc4nc(cc5nc(cc1[nH]2)C(C)=C5CCC(=O)O)C(CCC(=O)O)=C4C)c(C)c3C=C | -3.43% | -14.7% | inactive | inactive | inactive | inactive | inactive | inactive | – | – | – | – | – |
| Nc1ccc(S(=O)(=O)Nc2ccc(Cl)nn2)cc1 | 14.3% and -6.92% | 1.13% | – | inactive | inactive | inactive | inactive | inactive | – | inactive | – | – | – |

| Structure (SMILES) | max response (KB-3-1) | max response (NIH3T3 [1]) | outcome (HACAT) | Potency (MCC-13) | Potency (MCC-26) | Potency (MKL-1) | Potency (MKL-2) | Potency (UISO) | outcome (NIH3T3 [1]) | outcome (HEK293T) | outcome (NIH3T3 [2]) | Potency (KB-3-1) | Potency (NIH3T3 [1]) |
| --- | --- | --- | --- | --- | --- | --- | --- | --- | --- | --- | --- | --- | --- |
| NC1CCN(c2cccc(Cl)n2)CC1 | 2% | – | inactive | inactive | inactive | inactive | inactive | inactive | inactive | – | inactive | – | – |
| NS(=O)(=O)c1cc2c(cc1Cl)NC(CSCc1ccccc1)=NS2(=O)=O | 1.03% | – | – | inactive | inactive | inactive | inactive | inactive | inactive | inactive | inactive | – | – |
| O=C(O)c1ccccc1O | 7.74% and -13.4% | – | – | inactive | inactive | inactive | inactive | inactive | inactive | inactive | inactive | – | – |
| C[C@H]1O[C@@H](n2cc(F)c(=O)[nH]c2=O)[C@H](O)[C@@H]1O | -0.506% | -23.8% | – | inactive | inactive | inactive | inactive | inactive | – | inactive | – | – | – |
| NCC(=O)CCC(=O)O | 1.71% | – | – | inactive | inactive | inactive | inactive | inactive | inactive | inactive | inactive | – | – |
| Cc1cc(CC(=O)O)n(C)c1C(=O)c1ccc(Cl)cc1 | -2.26% and -15.1% | -0.54% | – | inactive | inactive | inactive | inactive | inactive | – | inactive | – | – | – |
| O=C1N=C(O)CN1/N=C/c1ccc(-c2ccc([N+](=O)[O-])cc2)o1 | 4.36% | -4.3% | inactive | inactive | inactive | inactive | inactive | inactive | – | – | – | – | – |
| C[C@]12CC[C@@H]3c4ccc(O)cc4CC[C@H]3[C@@H]1CCC2=O | 23.7% | 0.542% | – | inactive | inactive | inactive | inactive | inactive | – | inactive | – | – | – |
| CO/N=C(\C(=O)N[C@@H]1C(=O)N2C(C(=O)O)=C(CSc3nc(=O)c(O)nn3C)CS[C@H]12)c1csc(N)n1 | -0.48% | – | – | inactive | inactive | inactive | inactive | inactive | inactive | inactive | inactive | – | – |
| O=c1cc[nH]c(=O)[nH]1 | 20.9% | – | – | inactive | inactive | inactive | inactive | inactive | inactive | inactive | inactive | – | – |
| NC(=O)N/N=C/c1ccc([N+](=O)[O-])o1 | -7.34% and -25.8% | 3.44% | inactive | inactive | inactive | 24.3 µM (active) | 15.4 µM (active) | inactive | – | – | – | – | – |
| CCn1cc(C(=O)O)c(=O)c2cnc(N3CCNCC3)nc21 | -0.342% | – | – | inactive | inactive | inactive | inactive | inactive | inactive | inactive | inactive | – | – |
| CC1(C)S[C@@H]2[C@H](NC(=O)Cc3ccccc3)C(=O)N2[C@H]1C(=O)O (tested in a mixture with another compound) | 9.18% | – | – | inactive | inactive | inactive | inactive | inactive | inactive | inactive | inactive | – | – |
| CN1CCN(C2Cc3ccccc3Sc3ccc(Cl)cc32)CC1 (configuration not stated) | 6.06% | -9.64% | inactive | inactive | inactive | 26.6 µM (active) | 26.6 µM (active) | 23.7 µM (active) | – | – | – | – | – |
| CCN(CC)CCOC(=O)C1(C2CCCCC2)CCCCC1 | -11.2% | 1.01% | inactive | inactive | inactive | inactive | inactive | inactive | – | – | – | – | – |
| O=C(O)[C@H](O)c1ccccc1 | – | – | inactive | inactive | inactive | inactive | inactive | inactive | inactive | inactive | inactive | – | – |
| CC(C)(C)NCC(O)COc1ccc(NC(=O)NC2CCCCC2)cc1 (configuration not stated) | – | – | inactive | inactive | inactive | inactive | inactive | inactive | inactive | inactive | inactive | – | – |
| CCCCN(CCCC)CC(O)c1cc(Cl)cc2c1-c1ccc(Cl)cc1/C2=C/c1ccc(Cl)cc1 (configuration not stated) | -7.25% | – | – | inactive | inactive | – | – | – | – | – | – | – | – |
| [O-][n+]1cccc(CO)c1 | – | – | inactive | inactive | inactive | inactive | inactive | inactive | inactive | inactive | inactive | – | – |
| CC(=O)O[C@@]12CO[C@@H]1C[C@H](O)[C@@]1(C)C(=O)[C@H](O)C3=C(C)[C@@H](OC(=O)[C@H](O)[C@@H](NC(=O)OC(C)(C)C)c4ccccc4)C[C@@](O)([C@@H](OC(=O)c4ccccc4)[C@H]21)C3(C)C | – | – | – | – | – | – | inactive | – | – | – | – | 0.0073 µM (active) | 0.0084 µM (active) |
